The text below walks through data of PubChem BioAssay (NCATS).

Test [1] has as its system Zika virus NS2B-NS3 protease (linked construct). The test can be described thus: Primary screen NINDS Rhodamine qHTS for Zika virus inhibitors (AID 1347160). For activity change, negative = inhibition: % is set by controls: 0 for no effect and ±100 for the full control effect. Note: nearly all actives have a fitted effect of over 55% in size. An outline of the steps: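 Kinetic fluorescence (Ex 480 nm, Em 540 nm) over 15 min with 1.5 microM Rhodamine110 peptide and 25 nM linked protease.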
A general note: qHTS replaces the single test concentration by a dilution series.

Test [2] is described as follows: Primary qHTS for inhibitors of nuclear receptor binding SET domain protein 2 (NSD2) in an RCH-ACV wild type WT cells (2C) (AID 1645877). Note: nearly all actives have a fitted effect of over 70% in size. Note: potency is the fitted concentration of half-maximal effect.
Test [3] concerns the target Glutathione peroxidase 1 (Homo sapiens) (UniProt P07203). The test can be described thus: Primary qHTS Assay for Inhibitors of Recombinant Selenoprotein Glutathione Peroxidase 1 (GPX1) (AID 1845191). Note: nearly all actives have a fitted effect of over 65% in size. The procedure, abridged:
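10 nM GPX1 + cpd, 30 min RT; start w/ 1 mM GSH, 0.5 mM cumene hydroperoxide, 0.5 mM NADPH, 100 nM GR, 0.01% BSA; buffer 50 mM Tris-HCl pH 7.5, 2 mM EDTA, 150 mM NaCl; Fl 340/450, 0 & 15 min.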

The nature of test [4]: Primary fluorescence-based thiol-reactive (MSTI) qHTS assay for identification of artifact compounds. (AID 1845221).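 Note: thiol-reactive compounds lower the probe fluorescence signal; nearly all actives have a fitted effect of over 65% in size.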 The procedure, abridged:
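First, 4 uM MSTI in 2% DMSO/PBS pH 7.4 was dispensed; next, compounds were added; then plates sat 1 h at room temperature without light. Finally, emission at 598 nm was recorded.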

Test [5] is described as follows: Primary redox qHTS assay for identification of artifact compounds. (AID 1845223).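 Note: 0% = DMSO and 100% = reference compound.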 An outline of the steps:
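Amplex Red (25 uM) and HRP (250 mU/mL) in HBSS, with compounds for 15 min, then 250 uM DTT for 30 min, room temperature, dark. Fluorescence 525/598 nm read; normalized to DMSO and 10 uM DA3003; Hill fit.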

Test [6] concerns KB-3-1. The test can be described thus: Cytotoxic Profiling of Annotated Libraries Using Quantitative High-Throughput Screening (AID 1296008). For max response: % is set by controls: 0 for no effect and ±100 for the full control effect. Note: nearly all actives have a fitted effect of over 60% in size. Note: potency is the fitted concentration of half-maximal effect. The note with it: Five cell lines viability, CellTiter-Glo ATP luminescence, 48-72 h; max response: stronger effect = lower value. An outline of the steps:
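Cytotoxicity was measured as CellTiter-Glo ATP luminescence, read after 10 min at room temperature. Compound treatment of the cells lasted 48 or 72 hr at 37 degrees Celsius in a qHTS format.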
In general terms: Cellular ATP, detected with luciferase, serves as a proxy for viable cell number.

Test [7] deals with HeLa. The test can be described thus: Primary qHTS to identify gynecologic anti-cancer compounds using libraries of approved drugs and bioactive compounds (AID 1345084). Note: nearly all actives have a fitted effect of over 55% in size. Note: potency is the fitted concentration of half-maximal effect. The note with it: Gynecologic cancer cell panel viability, ATPlite luminescence, 48 h; series mostly up to 57.5 µM. An outline of the steps:
(§1)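 48 h compound exposure at 37 C, 5% CO2; five-point qHTS. ATPlite luminescence readout of cell ATP.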

The test system of test [8] is SKOV3. The test is described as above. Conditions: Gynecologic cancer cell panel viability, ATPlite luminescence, 48 h; series mostly up to 57.5 µM. An outline of the steps:
as §1

Test [9] has as its system CRL-7250. The test can be described thus: qHTS assay to identify novel small-molecules to repurpose for Merkel cell carcinoma treatment (AID 1296009). Note: nearly all actives have a fitted effect of over 60% in size. The note with it: MCC and control cell lines, CellTiter-Glo viability, 72 h; series mostly up to 92 µM. An outline of the steps: (§2)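 After compound transfer in DMSO, plates were kept 72 hr at 37 degree celsius. Luminescent ATP signal from CellTiter-Glo served as viability measure, normalized against DMSO and no-cell controls.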

For test [10], the target named is Cytochrome P450 2D6 (Homo sapiens) (UniProt P10635). The test can be described thus: Cytochrome P450 family 2 subfamily D member 6 (CYP2D6) small molecule antagonists: luciferase biochemical (cell-free) qHTS assay (AID 1645840; active = well fitted curve in the direction sought with a large enough effect in the repeat runs; an effect the other way counts as inactive or inconclusive; note: nearly all actives have a fitted effect of over 55% in size; note: potency is the fitted concentration of half-maximal effect; for activity change, negative = inhibition: % is set by controls: 0 for no effect and ±100 for the full control effect). The procedure, abridged:
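P450-Glo luminescent screen: recombinant CYP2D6 enzyme–proluciferin substrate mix preincubated with compound 10 min at room temperature, then NADPH regeneration added for 1 h at room temperature. Detection reagent added for 20 min; luciferin light read as relative luminescence units.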

The target in test [11] is Cytochrome P450 2C9 (Homo sapiens) (UniProt P11712). The test can be described thus: Cytochrome P450 family 2 subfamily C member 9 (CYP2C9) small molecule antagonists: luciferase biochemical (cell-free) qHTS assay (AID 1645842; active = well fitted curve in the direction sought with a large enough effect in the repeat runs; an effect the other way counts as inactive or inconclusive; note: potency is the fitted concentration of half-maximal effect; nearly all actives have a fitted effect of over 55% in size). The procedure, abridged:
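Luminescence, after 20 min with luciferin detection reagent, reflected CYP2C9 turnover during a 1 h NADPH-driven reaction at 37C. Enzyme-substrate mix contained 0.4% bovine serum albumin and was preincubated with compound 10 min at room temperature.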

Test [12] concerns Zika virus NS2B-NS3 protease (unlinked complex). The test can be described thus: Primary screen GU Rhodamine qHTS for Zika virus inhibitors: Unlinked NS2B-NS3 protease assay (AID 1347159). Note: % is set by controls: 0 for no effect and ±100 for the full control effect; nearly all actives have a fitted effect of over 60% in size. The procedure, abridged: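 A qHTS format was used, with compound concentrations ranging up to 114 microM. Each compound was preincubated with 25 nM NS2B-NS3 protease, and the substrate was then added at 1.5 microM. Curves were fitted with a 4-parameter Hill model.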

The nature of test [13]: P-glycoprotein substrates identified in KB-3-1 adenocarcinoma cell line, qHTS therapeutic library screen (AID 1346986). Note: nearly all actives have a fitted effect of over 60% in size. The procedure, abridged:
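Counter-screen: cherry-picked hits retested in the KB pair and in HEK-293 pcDNA/MDR-19 cells ± tariquidar. Primary screen used 72 h CellTiter-Glo viability in KB-3-1 and KB-8-5-11.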

The target in test [14] is Guanidinoacetate N-methyltransferase (Homo sapiens) (UniProt Q14353). The test can be described thus: Confirmatory Screen for Target Class Profiling of Small Molecule Inhibitors of Methyltransferases (AID 1745852). Note: % is set by controls: 0 for no effect and ±100 for the full control effect. Conditions: activity change, negative = inhibition: at 57.3 µM (top of the series) unless noted.
In test [15] the test system is HACAT. The test can be described thus: qHTS assay to identify novel small-molecules to repurpose for Merkel cell carcinoma treatment (AID 1296009). Note: nearly all actives have a fitted effect of over 60% in size. The note with it: MCC and control cell lines, CellTiter-Glo viability, 72 h; at 44.8 µM (top of the series) unless noted. An outline of the steps: as §2
The test system of test [16] is NIH3T3. The description is as above. The note with it: MCC and control cell lines, CellTiter-Glo viability, 72 h; at 44.8 µM (top of the series) unless noted. The procedure, abridged:
as §2

Structures are written as SMILES. Results filed as inconclusive are left out. Active and inactive are the calls of the source. Unless noted, calls come from the whole dose curve; as a rule, active = well fitted curve in the direction sought with a large enough effect; inconclusive = small, poorly fitted or top-dose-only effect, or another doubt; inactive = no such curve, though single readings can be large; an effect the other way counts as inactive or inconclusive.

Chain of Glutathione peroxidase 1 (Homo sapiens) (P07203 whole entry, looked up): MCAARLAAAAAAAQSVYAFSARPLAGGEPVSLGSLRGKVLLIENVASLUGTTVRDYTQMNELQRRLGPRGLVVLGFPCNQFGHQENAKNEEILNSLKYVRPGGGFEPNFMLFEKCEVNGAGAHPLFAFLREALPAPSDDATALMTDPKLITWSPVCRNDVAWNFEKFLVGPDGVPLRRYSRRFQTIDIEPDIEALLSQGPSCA
Chain of Cytochrome P450 2D6 (Homo sapiens) (P10635 whole entry, looked up): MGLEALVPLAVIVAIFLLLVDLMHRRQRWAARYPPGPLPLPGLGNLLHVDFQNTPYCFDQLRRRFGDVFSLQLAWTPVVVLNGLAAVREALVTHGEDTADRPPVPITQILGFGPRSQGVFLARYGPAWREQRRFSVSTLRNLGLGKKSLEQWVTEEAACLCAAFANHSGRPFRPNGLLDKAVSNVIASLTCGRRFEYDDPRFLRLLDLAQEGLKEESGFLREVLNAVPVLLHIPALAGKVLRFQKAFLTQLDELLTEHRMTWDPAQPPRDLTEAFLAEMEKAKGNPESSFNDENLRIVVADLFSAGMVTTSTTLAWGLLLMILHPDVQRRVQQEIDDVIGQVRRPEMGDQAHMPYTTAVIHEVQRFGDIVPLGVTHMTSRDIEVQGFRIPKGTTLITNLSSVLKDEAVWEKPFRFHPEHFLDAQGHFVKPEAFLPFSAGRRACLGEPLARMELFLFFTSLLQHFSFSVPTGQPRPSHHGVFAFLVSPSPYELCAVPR
Chain of Cytochrome P450 2C9 (Homo sapiens) (P11712 whole entry, looked up): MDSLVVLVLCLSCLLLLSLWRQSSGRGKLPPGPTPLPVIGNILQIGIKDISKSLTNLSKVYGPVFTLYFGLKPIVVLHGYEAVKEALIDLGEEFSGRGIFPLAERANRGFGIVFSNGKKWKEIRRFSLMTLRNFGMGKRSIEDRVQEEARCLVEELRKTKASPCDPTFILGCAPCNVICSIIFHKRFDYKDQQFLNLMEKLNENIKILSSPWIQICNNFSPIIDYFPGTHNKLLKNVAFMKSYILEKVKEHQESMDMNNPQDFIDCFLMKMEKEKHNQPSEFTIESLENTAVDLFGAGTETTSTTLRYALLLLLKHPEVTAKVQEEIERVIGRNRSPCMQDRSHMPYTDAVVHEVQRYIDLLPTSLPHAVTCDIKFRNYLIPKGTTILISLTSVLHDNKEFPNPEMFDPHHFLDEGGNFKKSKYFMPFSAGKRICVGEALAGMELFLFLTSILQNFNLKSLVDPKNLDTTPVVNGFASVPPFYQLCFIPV

On to `CCN1C[C@]2(COC)CC[C@H](O)[C@@]34C5C[C@@H]6[C@@H](OC)C[C@@](OC(C)=O)(C5[C@@H]6OC(C)=O)[C@H]([C@H](OC)C23)[C@@H]14` (stereo partly specified), for which the Potency entry in [1], in [2], in test [3], in test [4], in [5] and in test [7] was “inactive” each time. Further, the Potency result in [8] was “inactive”. In test [6], the max response is -0.111% (inactive).
For `Cc1c(N[C@@H](c2nnc(-c3ccc(C#N)cc3)o2)[C@H](C)O)ccc(C#N)c1Cl`, the Potency result in test [1], in test [3], in [4], in test [5], in test [9] and in test [7] was “inactive” each time. In addition, the Potency result in [8] was “inactive”. Further, in test [6], the max response is -17.4% (inactive).
On to `CC(C)[C@H]1OC(=O)[C@H](Cc2ccccc2)N(C)C(=O)[C@@H](C(C)C)OC(=O)[C@H](Cc2ccccc2)N(C)C(=O)[C@@H](C(C)C)OC(=O)[C@H](Cc2ccccc2)N(C)C1=O`, for which the Potency entry in test [1] and in [4] was “inactive” each time. Also, the Potency in [2] is 4.83 µM (active).
For the molecule `CN1C(=O)[C@@H](Cc2c[nH]c3ccccc23)N=C(c2ccccc2F)c2ccccc21`, the Potency was 9.52 µM (active) in [10] and 6.74 µM (active) in [11]. Moreover, the Potency entry in test [3], in [4], in test [5], in test [9], in [7] and in test [8] was “inactive” in each case. Besides, the max response in test [6] was -7.12% (inactive).
In the case of `C[C@@H]1O[C@@H](OC2CCC3(C=O)C(CCC4C3CCC3(C)C(C5=CC(=O)OC5)C(O)CC43O)C2)[C@H](O)[C@H](O)[C@H]1O[C@@H]1O[C@H](CO)[C@@H](O)[C@H](O)[C@H]1O` (stereo partly specified), the Potency result in [1], in test [3] and in [5] was “inactive” in each case. In addition, the results for the Potency in test [2] and in test [8] were 4.83 µM (active) and 11.2 µM (active), respectively.
With `CN1Cc2c(ccc3c2OCO3)[C@@H]2[C@H]1c1cc3c(cc1C[C@@H]2O)OCO3`, the Potency entry in test [12], in test [1], in test [3], in test [4] and in test [5] was “inactive” throughout. Further, the Potency in test [2] is 2.26 µM (active); in test [6], 2.86 µM (active); in [7] it was 3.16 µM (active).
In the case of `CCCN(CCC)[C@@H]1CCc2ccc3[nH]c(C#N)cc3c2C1`, the Potency result in [13], in test [12], in [1], in test [2], in test [3] and in test [4] was “inactive” in each case. The Potency entry in test [5], in test [9] and in test [7] was “inactive” throughout. In addition, the Potency in test [10] was 0.338 µM (active). In [14], this molecule yielded an activity change, negative = inhibition of 0%. The call in [6], in [15] and in test [16] was inactive.
Turning to `CCCCCn1cc(C(=O)Oc2cccc3cccnc23)c2ccccc21`, the Potency entry in [12], in [1], in test [10], in test [3], in [4] and in [5] was “inactive” each time. In addition, the Potency result in [9], in test [7] and in test [8] was “inactive” in each case. In addition, the Potency in [11] was 3.38 µM (active). The max response in test [6] is -8.4% (inactive).
